# Results from PubChem BioAssay AID1347141 (National Center for Advancing Translational Sciences (NCATS), 2019).
# This is one part of the list. Records with an inconclusive call do not appear. Active and inactive are the calls of the source. Calls come from the whole dose curve; as a rule, active = well fitted inhibition curve with a large enough effect; inconclusive = small, poorly fitted or top-dose-only effect; inactive = flat fitted curve, though single readings scatter.
# Experiment: qHTS of pediatric cancer cell lines to identify multiple opportunities for drug repurposing: Orthogonal 3D viability screen for RD cells
# Conditions: RD rhabdomyosarcoma 3D spheroid viability, PI/Hoechst imaging, 72 h; series mostly up to 30.7 µM
# Source text: Drug repurposing or repositioning has been offered as a strategy for drug development in oncology programs. This approach has special potential for childhood cancers and other rare or orphan diseases, where the expected return on new drug development has been a disincentive to pharmaceuticals. […] In this project we exploit the poly-pharmacology of drugs to discover new indications via phenotypic screening of a panel of 19 well-characterized cell lines derived from solid tumors seen in children and adolescents. The goal is to identify approved drugs with previously unrecognized anticancer properties that has the potential to reveal new mechanisms and biological processes involved in carcinogenesis or drug resistance. We employed a titration-based paradigm (quantitative high-throughput screening or qHTS), where all compounds were tested at multiple concentrations for their effect on cell viability. Concentration-response curves (CRCs) were derived directly from the primary screen, and both potency and efficacy values were used to identify compounds with robust bioactivity profiles. […] These two assays will be used to validate active compounds and assess the correlation of compound's potency in 2D vs 3D cultures on selected cell lines. Assay Submitter: Nathalia J. Martinez, National Center for Advancing Translational Sciences, National Institutes of Health, Rockville, MD, USA; email: natalia.martinez@nih.gov Shen, M et al. Quantitative high-throughput phenotypic screening of pediatric cancer cell lines identifies multiple opportunities for drug repurposing. Oncotarget 2017 Dec 19;9(4):4758-4772. PMID 29435139.
# The cells were obtained from University of North Carolina (UNC), Pediatric Preclinical Testing Program (PPT), and Coriell Institute (CI). qHTS viability in 3D culture: Cells were assayed in phenol red-free growth media at a density of 1,000 cells/well, with the exception of Daoy, and SH-N-SH which were assayed at 1,500 cells/ well. Thirty muL of cells were dispensed into 384-well, ULA, round bottom plates (Corning) using a Multidrop dispenser. Plates were spun down at 1,000 rpm for 1 min and incubated at 37 degrees C, 5% CO2, under a humidified atmosphere for either 24 (Daoy) or 48 hours (all other cell lines) to allow spheroid formation. Ninety-two nanoliter of compounds and controls (neutral control DMSO or positive control bortezomib at final concentrations of 0.5 µM) were subsequently transferred via GNF Pintool. Plates were sealed using a breathable seal (Diversified Biotech, Dedham, MA) and incubated for 72 hours at 37 degrees C. Spheroid viability was first determined by high-content imaging using Hoechst 33342 and Propidium Iodide (PI, ThermoFisher Scientific), followed by addition of CellTiter-Glo 3D (Promega). Specifically, 3 µL/well of PBS containing a 1:500 dilution of both dyes was dispensed using Multidrop. Dyes were incubated for 1 hour before imaging using the Celigo Image Cytometer. Then, 20 µl of CellTiter-Glo 3D were added per well. Plates were incubated for 30 min at RT on a VWR microplate shaker (300 rpm) and analyzed for luminescence intensity using a ViewLux High-throughput CCD imager equipped with clear filters. Image analysis was done using the Celigo Tumorsphere 1+2+3 application software as previously described. […] The data were exported to Excel, and the average fluorescent intensities were used to calculate the ratio of PI over Hoechst, which was used to quantify viability. […]
row,Compound,Potency
1,CC1(C)O[C@@H]2C[C@@H]3[C@H]4C[C@@H](F)C5=CC(=O)C=C[C@]5(C)[C@@]4(F)[C@@H](O)C[C@]3(C)[C@]2(C(=O)CO)O1,10.2 µM (active)
2,CC[C@]1(O)C[C@@H]2CN(CCc3c([nH]c4ccccc34)[C@@](C(=O)OC)(c3cc4c(cc3OC)N(C)[C@H]3[C@@](O)(C(=O)OC)[C@H](OC(C)=O)[C@]5(CC)C=CCN6CC[C@]43[C@@H]65)C2)C1,0.0456 µM (active)
3,CC[C@H]1CN2CCc3cc(OC)c(OC)cc3[C@@H]2C[C@@H]1C[C@H]1NCCc2cc(OC)c(OC)cc21,2.04 µM (active)
4,C=C1C(=CC=C2CCC[C@]3(C)[C@@H]([C@H](C)C=C[C@H](C)C(C)C)CC[C@@H]23)C[C@@H](O)C[C@@H]1O,inactive
5,CC(NCc1ccc2c(c1)nc(NC(=O)c1ccc(-c3cn[nH]c3)s1)n2CC(C)(C)O)C(C)(C)C (stereo not given),0.81 µM (active)
